An excerpt weighted towards active compounds, which were near 7.5% of everything screened.
TSHR antag = Antagonists of the Thyroid Stimulating Hormone Receptor: HTS campaign; activity change, negative = inhibition, % at 11.5 µM; AID 504810, 2011; actives 0.2% (n = 330,000); Thyrotropin receptor (Homo sapiens), P16473; TSHR-expressing cells, TSH-stimulated cAMP HTRF, 2 h; stronger effect = lower value;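 active means activity change below a set negative limit, meaning inhibition stronger than a set level, cut at about -70% in these data; inconclusive means activity change between two set negative limits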
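Read-out is FRET at 665 nm (cryptate excitation 337 nm) from a cryptate-tagged anti-cAMP antibody, competed by cell cAMP against cAMP-d2. Compounds are tested on freshly harvested TSHR cells challenged with 4nM TSH (EC80) for 2 hours at 37 deg C.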
ELG1 repair inh = qHTS screen for small molecules that inhibit ELG1-dependent DNA repair in human embryonic kidney (HEK293T) cells expressing luciferase-tagged ELG1 | HEK293T ELG1-luciferase reporter, luminescence, 16 h; DNA damage induced by 5-fluorouridine | Potency, µM (titrated, usually from 46.1 µM), usual class: inhibitors | actives 2.3% (n = 330,000); further: nearly all actives have a fitted effect of over 55% in size
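Step one: seed 2,000 cells per well. Step two: pin-transfer compound or DMSO alongside 5-fluorouridine. Step three: incubate 16 hr, 37 °C, 5% CO2. Step four: add ONE-Glo, wait 30 min, read luminescence.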
B2AR arrestin = qHTS assay of beta-arrestin-biased ligands of beta2-adrenergic receptor | Potency, µM (top dose mostly 46.1 µM), most hits filed as activators | actives 0.02% (n = 330,000) | Beta-2 adrenergic receptor (Homo sapiens), P07550 | AID 492947, 2010 | beta-arrestin recruitment to beta2AR, cell-based reporter; further: nearly all actives have a fitted effect of over 65% in size
Target sequence (P07550 whole entry, looked up): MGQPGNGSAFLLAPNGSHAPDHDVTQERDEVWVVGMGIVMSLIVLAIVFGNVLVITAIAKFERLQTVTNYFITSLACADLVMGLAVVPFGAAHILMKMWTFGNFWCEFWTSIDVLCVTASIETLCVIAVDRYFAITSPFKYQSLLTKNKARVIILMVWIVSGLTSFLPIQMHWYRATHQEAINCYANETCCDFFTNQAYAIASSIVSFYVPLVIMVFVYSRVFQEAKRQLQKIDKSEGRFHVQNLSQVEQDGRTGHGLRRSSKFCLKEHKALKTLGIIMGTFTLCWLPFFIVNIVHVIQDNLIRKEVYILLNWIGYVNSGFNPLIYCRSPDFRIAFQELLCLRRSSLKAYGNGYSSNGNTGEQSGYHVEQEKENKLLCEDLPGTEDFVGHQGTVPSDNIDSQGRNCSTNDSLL
Gal4-VP16 FLuc = VP16 counterscreen qHTS for inhibitors of ROR gamma transcriptional activity. Drosophila S2 Gal4-VP16 UAS-luciferase, luminescence, 20 h. Potency, µM (highest dose often 53.6 µM), most hits filed as inhibitors. actives 3.5% (n = 310,000);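 further: Gal4-VP16 expression switched on by copper sulfate through the metallothionein promoter; nearly all actives have a fitted effect of over 50% in size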
RORg inh = qHTS for inhibitors of ROR gamma transcriptional activity | Drosophila S2 Gal4-RORgamma UAS-luciferase reporter, 20 h | actives 5.4% (n = 310,000) | Potency, µM (doses to about 53.6 µM), actives largely listed as inhibitors | AID 2551, 2010 | Nuclear receptor ROR-gamma (Mus musculus), P51450; further: nearly all actives have a fitted effect of over 60% in size
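Stable Schneider cell line, Gal4 DNA-binding domain fused to ROR gamma, UAS-luciferase. Cmpd 1 hr RT → CuSO4 700 uM final → 20 hr RT → luciferase reagent 10 min → luminescence.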
A number is an active result; n = inactive; u = inconclusive; x = not tested or not shown; [ ] = dose if it differs, or a comment. Unless noted, the call rests on the fitted dose curve; in most records, active means well fitted curve in the direction sought with a large enough effect; inconclusive means small, poorly fitted or top-dose-only effect, or another doubt; inactive means no such curve, though single readings can be large; an effect the other way counts as inactive or inconclusive.

SMILES	TSHR antag	ELG1 repair inh	B2AR arrestin	Gal4-VP16 FLuc	RORg inh
O=C(CCCCCNc1nc(=S)[nH]c2ccccc12)N1CCN(c2ccccn2)CC1	n	u	n	u	10µM
Cc1cc(Cl)ccc1NC(=S)NCc1ccc(F)cc1	n	u	n	7.08µM	6.31µM
O=C(c1cnn(C(=O)c2cccc(S(=O)(=O)N3CCOCC3)c2)c1)c1ccccc1O	n	n	n	n	n
CCNc1nc(CC)nc2c1oc1ccccc12	n	n	n	n	n
CCCCNC(=S)NC(=O)c1ccc(Cl)cc1Cl	n	u	n	u	15.8µM
Cc1ccc(C(=O)Nc2nnc(C)s2)o1	n	u	n	n	n
COc1ccc(-c2cc(C(F)(F)F)n3ncc(C(=O)N(C)Cc4ccccc4)c3n2)cc1	n	14.6µM	n	n	n
Cc1ccnc(NC(=O)/C=C/c2cccs2)c1	n	u	n	12.6µM	8.91µM
Cc1cccc(/C(N)=N/OC(=O)c2ccncc2)c1	n	u	n	u	7.08µM
COc1cc(/C=C/C(=O)Nc2ccc(OC)c(S(=O)(=O)N3CCOCC3)c2)ccc1OC(F)F	x	10.3µM	n	x	x
Cc1nc(N2CCN(c3ccccc3O)CC2)c2c(-c3ccccc3)csc2n1	n	18.3µM	n	n	u
Cn1c(N2CCN(C(=O)Nc3ccc(F)cc3)CC2)nc2ccccc21	n	u	n	n	n
C/C(=N/NC(=O)c1ccccn1)c1ccco1	n	u	n	u	10µM
CC(C)C(C)C	x	x	x	n	n
c1ccc(-c2nnc(-c3ccccn3)s2)nc1	n	u	n	n	1.8µM
CN1c2ccc(Cl)cc2C(=O)NC1c1ccc([N+](=O)[O-])s1 (stereo unspecified)	n	21µM	n	u	n
CCOC(=O)c1cnn(-c2ccccc2)c1NC(=O)CN1CCCCC1	n	n	n	n	n
Nc1nc(-c2cccc(NS(=O)(=O)c3ccccc3)c2)cs1	n	u	n	18µM	u
CCn1c(SC(=O)NC2CCCCC2)nnc1-c1cccs1	n	u	n	u	7.9µM
C/C(CCN1CCCc2nc(C)c(C)cc21)=N\OC[C@@H](C)[C@H](OCc1ccccc1)C(C)C	x	x	x	n[10 µM]	n[10 µM]
S=C([S-])NCCNC(=S)[S-].[Zn+2]	x	x	x	n	n
CCSc1nc2c(c(=O)[nH]c(=O)n2C)n1CC(O)COc1ccccc1C (stereo unspecified)	n	16µM	n	n	n
O=c1cc(-c2cccc(F)c2)[nH]c2cc(Cl)ccc12	x	x	x	n	n
CCc1nc2c(cnn2-c2ccc(Cl)cc2)c(=O)n1-c1ccc2c(c1)OCCO2	n	n	n	n	n
CCN(CC)S(=O)(=O)c1ccc(N2CCOCC2)c(NC(=O)c2cccc3ccccc23)c1	n	u	n	n	n
SMILES	TSHR antag	ELG1 repair inh	B2AR arrestin	Gal4-VP16 FLuc	RORg inh
CCOC(=O)CCCCCC(=O)Nc1ccc2c(c1)C(=O)N([C@H](C)CO)C[C@@H](C)[C@H](CN(C)Cc1ccc3c(c1)OCO3)O2	n	u	n	x	x
CN(CC(=O)Nc1c(Cl)cccc1Cl)C(=O)CCC1CCCC1	n	u	n	11µM	n
Nc1nc(-c2ccc(-c3ccccc3)cc2)cs1	n	u	n	22µM	u
CC1CCc2nc3ccccc3c(C(=O)OCC(=O)NC3CCS(=O)(=O)C3)c2C1 (stereo unspecified)	n	n	n	n	n
COCCn1c(C)cc(/C=N/NC(=O)c2cccnc2)c1C	n	u	n	n	n
Cc1cc(COc2ccccc2)oc1C(=O)O	n	u	n	6.31µM	5.01µM
O=C(CCCN1C(=O)/C(=C/c2ccccc2Cl)SC1=S)NCCCN1CCOCC1	n	n	n	12.6µM	5.01µM
Cc1ccc(S(=O)(=O)N2CCOCC2)cc1NC(=O)CSc1nnc2cc(C)c3ccccc3n12	n	18.4µM	n	n	n
Oc1cccc(/C=N/NC(=S)Nc2cccnc2)c1O	n	n	n	5.6µM	4.5µM
Cc1cc(C)c(S(=O)(=O)NCc2csc(C)n2)c(C)c1	n	n	n	n	n
Cc1cccc(CN2CC34C=CC(CC3S2(=O)=O)O4)c1 (stereo unspecified)	x	x	x	u	n
N#Cc1c(NC(=O)CSc2ncn[nH]2)sc2c1CCCCC2	n	u	n	0.16µM	0.4µM
S=c1[nH]nc(C2CCCCC2)n1/N=C/c1ccccc1Cl	n	n	n	u	11.2µM
COC(=O)[C@@]1(Cc2ccccc2)[C@@H]2[C@@H](CC(=O)[C@H]2CC(=O)C(=O)N(C)C)CN1C(=O)c1ccccc1	x	x	x	n	n
O=C(NCc1nnc(SCC(=O)N2CCN(c3ccccc3)CC2)o1)c1ccc(F)cc1	n	u	n	n	u
COc1cc(-c2c(-c3ccsc3)sc3ccccc23)cc(OC)c1OC	n	n	n	x	x
COc1ccnc2c1c(=O)n(Cc1cccc(Cl)c1)c(=O)n2C	n	n	n	n	n
Cc1cccc(NC(=S)NC2CCN(Cc3ccccc3)CC2)c1C	n	n	n	n	u
CCN1C(=O)[C@H]2[C@H]3[C@H](O)[C@H](O)C/C(=N/O[C@@H](C)CN4CCCc5nc(C)c(C)cc54)[C@@H]3CC[C@@H]2C1=O	x	x	x	n[10 µM]	n[10 µM]
CSc1cccc(NC(=S)N2CCC(N(C)C3CCCCC3C)CC2)c1 (stereo unspecified)	n	n	n	n	12.6µM
Cc1nn(C)c(C(=O)NC(=S)Nc2ccccc2Br)c1Cl	n	n	n	14.1µM	8.91µM
O=C(COC(=O)c1cc(NS(=O)(=O)c2cccs2)ccc1O)Nc1cc(Cl)ccc1Cl	n	n	n	13µM	u
COc1ccc(-n2c(=O)c(C)nc3cnc(Oc4ccccc4)nc32)cc1	x	x	x	n	n
CC(C)Nc1ccccc1	n	n	n	n	n
Cc1cccc(NC(=O)c2sc3nc(-c4ccccc4)cn3c2C)n1	n	18µM	n	n	n
Cn1c(-c2csc(-c3cccc(C(F)(F)F)c3)n2)n[nH]c1=S	n	n	n	n	4.5µM
O=C(O)COc1ccc(Oc2ccccc2)cc1	n	n	n	12.6µM	u
CC(C)(C)C(=O)NNC(=O)c1cc2sccc2s1	n	n	n	n	n

High-throughput results as filed in PubChem BioAssay.
